# In PubChem BioAssay (NCATS):
# Inconclusive results are not listed. Calls of active or inactive are those of the source. The call rests on the fitted dose curve; in most records, active means well fitted inhibition curve with a large enough effect; inconclusive means small, poorly fitted or top-dose-only effect; inactive means flat fitted curve, though single readings scatter.
# Molecular target: Calcium and integrin-binding protein 1 (Homo sapiens) (UniProt Q99828)
# Assay: Primary qHTS for Identification of Calcium Integrin Binding Protein 1 (CIB1) Competitor (AID 1508620);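 further: GST tagged CIB1 binding a fluorescein labelled alphaIIb integrin peptide tracer; top concentration of the series differs between compounds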
# Details: CIB1-GST / FITC-alphaIIb peptide fluorescence polarization; series mostly up to 57.7 µM; activity change, negative = inhibition: at the top concentration
# Text: Assay Provider: Ulhas P. Naik, PhD Sidney Kimmel Medical College Thomas Jefferson University, Philadelphia, PA Primary function of platelets is to maintain hemostasis. At the site of vascular injury, platelets adhere to adhesive proteins such as collagen and von Willebrand factor. Adherent platelets are activated and generate soluble platelet agonists such as thrombin, ADP and thromboxane A2. Following exposure of circulating platelets to these agonists, results in platelet shape change, granule secretion and activation of platelet integrin alphaIIb-beta3. Ligand binding to activated integrin alphaIIb-beta3 triggers outside-in signaling, leading to platelet aggregation, stabilization of platelet plug, and clot retraction. Upon atherosclerotic plaque rupture also causes platelet plug formation, which underlies a number of cardiovascular diseases such as myocardial infraction and stroke. A number of anti-platelet drugs such as aspirin, clopidogrel, prasugrel, vorapaxar, and eptifibatide are currently available to prevent the thrombotic complications. However, these anti-platelet agents have several limitations including inherent variability in individual responses, developing resistance, and serious bleeding side effects. For these reasons they are not suitable for long-term protection. Based on the experiences with current anti-platelet drugs, it appears that the most useful therapeutic approach is to intersect the secondary responses such as integrin outside-in signaling or recruitment of platelets by TxA2 and secreted ADP. Compounds, which can largely preserve the primary hemostatic function of platelets but inhibit secondary response will be most desired therapeutic agents for treatment of cardiovascular disease. CIB1 is a calcium integrin binding protein, which specifically interact with the alphaIIb subunit of integrin alphaIIb-beta3. Binding of CIB1 to alphaIIb regulates the outside-in signaling in platelets, which is needed for thrombus stabilization and thrombus growth. […] Therefore, we propose that discovery of a small molecule that can prevent the association of CIB1 and alphaIIb-beta3 will be a potential anti-platelet agent that can block the thrombus formation without undue effect on hemostasis. Reference: [1] Naik MU, Nigam A, Manrai P, et al. CIB1 deficiency results in impaired thrombosis: the potential role of CIB1 in outside-in signaling through integrin alpha IIb beta 3. J Thromb Haemost.
# PROTOCOL TABLES SEQUENCE No. (1, 2, 3, etc.); […] (e.g., Cells, Incubation, Reagent, etc.); VALUE and DESCRIPTION. 1; Reagent; 3 uL; Protein or buffer (4/3x) 2; Compound; 46 nL; Control inhibitor / compound library 3; Time; 15 min; Room temperature incubation 4; Reagent; 1 uL; Fluorescent labeled peptide (4x) 5; Time; 1000 rpm; Centrifuge 6; Time; 15 min; Room temperature incubation 7; Detection; Ex 480/ Em 540; ViewLux Fluorescence Read NOTES (numbers refer to sequence above) 1; Protein Mixture: C1B1-GST (final concentrations of 1 uM). […] 3; Room temperature incubation. 4; Fluorescent Labeled Peptide: FITC-aIIb (final concentration of 100 nM). Sequence of alphaIIb peptide: Acetyl-[…]-FITC (purity is 95.83%). 5; Centrifuge 1000 rpm (164 g) for 15 seconds. 6; Room temperature incubation. 7; ViewLux Fluorescent Polization Read: excitation = 480(20) / emission = 540(25) S and P; FITC Dichroic mirror.
# On the % scale 0 is the no-effect control and ±100 the full control effect.
# Calcium and integrin-binding protein 1 (Homo sapiens), sequence (Q99828 whole entry, looked up): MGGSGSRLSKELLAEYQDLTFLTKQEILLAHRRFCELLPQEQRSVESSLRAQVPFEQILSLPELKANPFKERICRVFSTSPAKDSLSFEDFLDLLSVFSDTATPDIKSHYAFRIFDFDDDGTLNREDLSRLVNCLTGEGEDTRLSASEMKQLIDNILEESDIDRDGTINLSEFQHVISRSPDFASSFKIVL
Structure (SMILES),"activity change, negative = inhibition",Potency
NC(N)=Nc1nc(CSCC/C(N)=N/S(N)(=O)=O)cs1,2.35% [at 114 µM] (inactive),–
Nc1ncnc2c1ncn2[C@@H]1O[C@@H](CO)[C@H](O)[C@H]1O,3.34% (inactive),–
N[C@@]1(C(=O)O)CS(=O)(=O)[C@H]2[C@H](C(=O)O)[C@H]21,3.79% (inactive),–
Cc1c[nH]c(C=C2C(=O)Nc3ccccc32)c1CCC(=O)O,9.33% (inactive),–
COCCOC(=O)C1=C(C)NC2=C(C(=O)CC(c3ccccc3OC)C2)C1c1cccc(O)c1 (stereo not given),–,inactive
O=C(O)CCC1CCC(c2cc(F)ccc2F)(S(=O)(=O)c2ccc(Cl)cc2)CC1 (stereo not given),-10.7% (inactive),–
CC1(C)CCC2=C(O1)c1ccccc1C(=O)C2=O,-1.26% (inactive),–
O=C(Nc1ccccc1Br)N[C@@H]1CCN(c2ccc(C(F)(F)F)cn2)C1,-6.7% (inactive),–
CCNc1cc(NC2CCC(O)CC2)nc(Nc2ccc3c(ccn3Cc3ccccc3)c2)n1 (stereo not given),3.17% (inactive),–
Nc1nc(F)nc2c1ncn2[C@@H]1O[C@H](COP(=O)(O)O)[C@@H](O)[C@H]1O,-0.522% (inactive),–
COc1cc(N2CCC(N3CCN(C)CC3)CC2)ccc1Nc1ncnc(Nc2ccccc2S(=O)(=O)C(C)C)n1,–,inactive
CC=C(C)C(=O)O[C@H]1C(C)=C[C@]23C(=O)[C@@H](C=C(CO)[C@@H](O)[C@]12O)[C@H]1[C@@H](C[C@H]3C)C1(C)C,-8.62% (inactive),–
O=C(O)CCc1nc(-c2ccccc2)c(-c2ccccc2)o1,–,inactive
CC[C@H]1OC(=O)[C@H](C)C(=O)[C@H](C)[C@@H](O[C@H]2O[C@H](C)C[C@H](N(C)C)[C@@H]2O)[C@](C)(OC)C[C@@H](C)C(=O)[C@H](C)[C@H]2N(CCCCn3cnc(-c4cccnc4)c3)C(=O)O[C@]12C,-1.36% (inactive),–
NC(=O)c1ccc2nc(-c3ccc(Oc4ccc(Cl)cc4)cc3)[nH]c2c1,–,inactive
COc1ccc(-c2nc(N3CCOCC3)c3sc(CN(C)c4ncc(C(=O)NO)cn4)cc3n2)cn1,-8.91% (inactive),–
O=c1ccn([C@@H]2O[C@H](CO)[C@H](O)[C@H]2O)c(=O)[nH]1,1.15% (inactive),–
O=c1c(-c2ccc(O)cc2)coc2cc(O)ccc12,2.31% (inactive),–
CN1CCN(CCOc2cc(OC3CCOCC3)c3c(Nc4c(Cl)ccc5c4OCO5)ncnc3c2)CC1,–,inactive
CC(C)(C)C(=O)Oc1ccc2c(c1)nc(NC(=O)c1cccc([N+](=O)[O-])c1)n2CCCO,-1.84% [at 114 µM] (inactive),–

Structure (SMILES),"activity change, negative = inhibition",Potency
CC(=O)N(C)C1(c2ccccc2)CCN(CCC[C@]2(c3ccc(Cl)c(Cl)c3)CCCN(C(=O)c3ccccc3)C2)CC1,–,inactive
O=C1NC(=O)C(=Cc2cccc(C(F)(F)F)c2)S1,-13.1% (inactive),–
O=C(Nc1cc(Cl)cc2c1[nH]c1cnccc12)c1cccnc1,-1.87% (inactive),–
O=C(Nc1c(Cl)cncc1Cl)c1ccc(OC(F)F)c(OCC2CC2)c1,-1.5% (inactive),–
O=C1C(Cl)=C(NCCN2CCOCC2)C(=O)c2ncccc21,-6.93% (inactive),–
COc1ccc2cc(-c3nc(-c4ccc(S(C)=O)cc4)[nH]c3-c3ccncc3)ccc2c1 (stereo not given),–,inactive
COc1cc2c(cc1OC)CN(CCc1ccc(NC(=O)c3cc(OC)c(OC)cc3NC(=O)c3cnc4ccccc4c3)cc1)CC2,-6.94% (inactive),–
O=C(O)c1ccccc1C(=O)Nc1ccc(-c2ccccc2)cc1,–,inactive
C[C@@H](O)[C@H]1C(=O)N2C(C(=O)O)=C(S[C@@H]3CN[C@H](C(=O)N(C)C)C3)[C@H](C)[C@H]12,–,inactive
O=C1NC(=O)C(=Cc2ccc(-c3ccc(F)cc3)o2)S1,-5.68% (inactive),–
COc1cc2ncnc(Nc3ccc(F)c(Cl)c3)c2cc1OCCCN1CCOCC1,–,inactive
CO[C@H]1C=CC=C(C)C(=O)NC2=CC(=O)C(NCCN(C)C)=C(C[C@@H](C)C[C@H](OC)[C@@H](O)[C@@H](C)C=C(C)[C@@H]1OC(N)=O)C2=O,-0.362% (inactive),–
CC1(C)S[C@H]2[C@H](NC(=O)[C@@H](N)c3ccc(O)cc3)C(=O)N2[C@@H]1C(=O)O,-0.606% (inactive),–
NCCS,-1.15% [at 114 µM] (inactive),–
CN(C)CCC(c1ccccc1)c1ccccn1 (stereo not given),–,inactive
O=C(NCCN1CCOCC1)c1ccc(Cl)cc1,-1.28% [at 114 µM] (inactive),–
CN1[C@@H]2CCC[C@@H]1CC(NC(=O)c1nn(C)c3ccccc13)C2 (stereo not given in full),-2.54% (inactive),–
CNC(=O)c1ccccc1Sc1ccc2c(C=Cc3ccccn3)n[nH]c2c1,-3.53% (inactive),–
Cc1[nH]c(C=C2C(=O)Nc3ccc(S(=O)(=O)Cc4c(Cl)cccc4Cl)cc32)c(C)c1C(=O)N1CCC[C@H]1CN1CCCC1,20.5% (inactive),–
NC[C@@H]1O[C@@H](O[C@H]2[C@@H](O)[C@H](O[C@@H]3[C@@H](O)[C@@H](N)C[C@H](N)[C@H]3O[C@H]3O[C@H](CN)[C@@H](O)[C@@H](O)[C@H]3N)O[C@H]2CO)[C@H](N)[C@@H](O)[C@@H]1O,-1.97% (inactive),–
